Screening data as filed in PubChem.
GALK inhibitor – inhibitors of human galactokinase | P51570 | Purified GALK, Kinase-Glo residual ATP luminescence | Potency, µM (series often up to 57.5 µM), without a hit: at the highest dose activity change, negative = inhibition, actives largely listed as inhibitors | 270,000 tested, 0.007% active | AID 1868; further: potency means the concentration at half of the fitted maximal effect; on the % scale 0 is the no-effect control and ±100 the full control effect
Target sequence (P51570 whole entry, looked up): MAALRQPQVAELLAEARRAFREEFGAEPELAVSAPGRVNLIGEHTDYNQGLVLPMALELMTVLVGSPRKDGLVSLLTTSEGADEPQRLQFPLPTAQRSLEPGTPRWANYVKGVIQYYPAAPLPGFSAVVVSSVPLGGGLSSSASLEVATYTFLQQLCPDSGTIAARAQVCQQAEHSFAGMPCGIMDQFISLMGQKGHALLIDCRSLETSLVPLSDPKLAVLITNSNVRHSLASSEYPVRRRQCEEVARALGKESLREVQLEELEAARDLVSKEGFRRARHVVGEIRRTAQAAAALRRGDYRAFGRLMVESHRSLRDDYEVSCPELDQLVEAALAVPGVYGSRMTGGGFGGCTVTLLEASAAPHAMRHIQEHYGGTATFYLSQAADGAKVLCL
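Luminescence from leftover ATP (Ultra-Glo luciferase/luciferin) served as read-out after a 1 h room-temperature reaction of 5 nM GALK with 35 uM ATP and 100 uM galactose.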
HttQ103 aggreg – mutant huntingtin aggregation inhibition; PC12 HttQ103-GFP aggregates, Acumen cytometry, 40 h; Potency, µM (titrated, usually from 46.1 µM), without a hit: top-dose activity change, negative = inhibition, usual class: inhibitors; 220,000 tested, 1.1% active; AID 1688; further: potency means the concentration at half of the fitted maximal effect; on the % scale 0 is the no-effect control and ±100 the full control effect; nearly all actives have a fitted effect of over 60% in size
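Huntingtin Q103 exon 1–GFP aggregates in induced PC12 cells (100 nM tebufenozide) were quantified by cytometry from lysates, with compounds dosed in titration.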
HTT cytoprotect – Huntington cell model cytoprotection by ATP luminescence. Potency, µM (series often up to 56.4 µM), without a hit: cytoprotection (ATP increase), most hits filed as activators. 230,000 tested, 0.14% active. PC12 HTT-Q103 induced, cytoprotection, ATP luminescence, 40 h; further: potency means the concentration at half of the fitted maximal effect; % of control where 0% means no effect; nearly all actives have a fitted effect of over 45% in size
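PC12 cells stably carrying ecdysone-inducible Htt exon 1 (Q103)–GFP were induced with 100 nM tebufenozide (final) alongside library compounds in a dose series. Cytoprotection was scored as retained ATP by ATPlite luminescence.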
PI4K2A inh – PI4K2A (human) kinase inhibition. activity change, negative = inhibition, % at 76.9 µM. AID 1346378. 420,000 tested, 0.13% active. purified PI4K2A, ADP-Glo luminescence, 1 h; active compounds read low; in the data active means activity change below about -50%; inconclusive means mostly about -30% to -49%;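 further: -100% = wells without enzyme as full effect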
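PI4K2A activity was measured by ADP-Glo luminescence: enzyme (4 ug/mL stock) and phosphatidylinositol (1.2 mM stock) in Tris pH 7.5/MgCl2/EGTA/Triton X-100 buffer were reacted with ATP (300 microM stock) for one hour at ambient temperature.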
* = called active by the depositor; ? = inconclusive; . = not tested or not shown; ! = not active in a repeat; [ ] = dose if it differs, or a comment. This excerpt belongs to a sample that is enriched for hits. Unless noted, the call rests on the fitted dose curve; in most records, active means well fitted curve in the direction sought with a large enough effect; inconclusive means small, poorly fitted or top-dose-only effect, or another doubt; inactive means no such curve, though single readings can be large; an effect the other way counts as inactive or inconclusive.

SMILES | GALK inhibitor | HttQ103 aggreg | HTT cytoprotect | PI4K2A inh
COCCOC(=O)N(C)C[C@@H]1OCCCC[C@H](C)Oc2ccc(NC(=O)Nc3ccccc3)cc2C(=O)N([C@@H](C)CO)C[C@H]1C | . | . | . | 0
CCc1cc(C(=O)NNC(=S)NC(C)c2ccccc2)cs1 (stereo unspecified) | -3% | 18µM* | 12% | 4
O=C(Nc1cccc(C(F)(F)F)c1)Nc1nnc([C@H]2C[C@H](O)[C@@H](CO)O2)s1 | . | . | . | -1
Cc1ccc(SCc2ccc(C(=O)N3CCCC3)cc2)cc1 | -1% | 11µM* | -40% | 2
CCCc1nc2c(=O)n(C)c(=O)nc-2n(C)n1 | 1.8µM* | 6.3µM* | -172% | -61*
CO[C@@H]1[C@@H](O[C@@H]2O[C@H](C)[C@@H](O[C@H]3C[C@@](C)(O)[C@@H](O)[C@H](C)O3)[C@H](N(C)C)[C@H]2O)[C@@H](CC=O)C[C@@H](C)[C@@H](O[C@@H]2CC[C@H](N(C)C)[C@@H](C)O2)/C=C/C=C/C[C@@H](C)OC(=O)C[C@H]1OC(C)=O | . | . | . | -2
O=C(c1cnn2c(C(F)(F)F)cc(-c3ccccc3)nc12)N1CCCCC1c1cccnc1 (stereo unspecified) | 0% | 30%[9.22 µM] | -37%[1.9 µM] | -11
O=C1C[C@H](c2ccccc2)[C@@H](c2ccc(Br)cc2)O1 | . | . | -8%[10 µM] | .
CCCC(=O)Nc1ccc(O)c(C(C)=O)c1 | . | . | . | -1
CC(C)(CC(=O)N1CCN(c2ccc(Cl)cc2)CC1)CC1=NS(=O)(=O)c2ccccc2N1 | -2% | 11µM* | -46% | 1
CSc1nc2ccc(NS(=O)(=O)c3ccc4c(c3)OCCO4)cc2s1 | 1% | 8.9µM* | 11%[10 µM] | -2
CCOC(=O)c1cnc(-n2nc(C)cc2C)nc1NNc1nc(-c2ccccc2)cc(-c2ccccc2)n1 | . | 10µM* | 32%[10 µM] | 3
C[C@H]1[C@H](C)CC[C@@]2(C(=O)O)CC[C@]3(C)C(=CC[C@H]4[C@@]5(C)C[C@@H](O)[C@H](O)[C@@](C)(CO)[C@@H]5CC[C@@]43C)[C@@H]12 | . | . | 16% | .
Cc1nnc2n1N=CC=C(c1ccccc1)S2 | -4% | . | 16µM* | 4
CCSCCc1nnc(NC(=O)Nc2cccc(C(F)(F)F)c2)s1 | 1% | 11µM* | -11%[1.9 µM] | -13
O=C(NCCc1c[nH]c2ccccc12)OCc1cn(Cc2cccc(F)c2F)nn1 | . | . | . | 0
CC(C)(C)C(=O)/C(=C\c1ccc([N+](=O)[O-])cc1)n1cncn1 | -1% | 5µM* | ? | .
O=C(Nc1ccccc1)Nc1cccc(C(F)(F)F)c1 | 0% | 22µM* | -80% | -1
O=C(CN1C2=NCCN2c2ccccc21)c1ccc(Br)cc1 | 1% | 14% | -16%[10 µM] | -4
O=C(Nc1nccs1)C(c1ccccc1)N1CCCC1 (stereo unspecified) | -1% | -5% | 1.4µM* | -2
O=C(CSc1nnc2ncccn12)N1CCCCCC1 | 0% | 0.56µM* | -14% | 7
CC(C)(C)n1nnnc1C(c1ccc(F)cc1)N(Cc1ccc(F)cc1)Cc1ccco1 (stereo unspecified) | 4% | ? | 3%[10 µM] | 3
CC(C)C[C@@H]1[C@H](c2ccccc2)OC(=O)N1CCCN1CCCCCC1 | . | . | . | 2
Cc1ccsc1-c1nc(CSCC(=O)N2CCN(c3ccccc3)CC2)c(C)o1 | 1% | 13µM* | 10% | -2
O=C1NCC(c2ccccc2)C1C(=O)N/N=C\c1ccc(-c2ccc(Cl)c(Cl)c2)o1 (stereo unspecified) | 0% | -13% | 1% | -8
SMILES | GALK inhibitor | HttQ103 aggreg | HTT cytoprotect | PI4K2A inh
COC(=O)C1=C(C(=O)OC)[C@@H]2N(C)c3ccccc3[C@@]23C[C@@H](CO)N(C(=O)c2cc(C)oc2C)C3=N1 | . | . | -6%[10 µM] | .
CCN(CC)S(=O)(=O)c1ccc(N/N=C/c2cc(OC)ccc2O)nc1 | 3% | 2.8µM* | -88%[10 µM] | 2
C/C(N)=C(/C#N)C(=O)CSc1nnc(SCc2ccc(Cl)cc2)s1 | -1% | 11µM* | -4%[10 µM] | -2
CCCCN(CCCC)C(C(N)=O)c1ccc(OC)cc1 (stereo unspecified) | . | . | . | -5
O=C(NCCN1CCC(Cc2ccccc2)CC1)C1CCCN(S(=O)(=O)c2ccccc2)C1 (stereo unspecified) | . | . | . | 0
CCC(=O)N1CCN(c2ccc(NC(=O)c3cc4ccccc4o3)cc2Cl)CC1 | -1% | ? | 17%[10 µM] | 6
CCN1CCN(C(=O)c2ccc3c(c2)N(Cc2ccc(C)cc2)CCS3)CC1 | 6% | . | . | -3
CC1(C)CC(=O)C(C=NCC(N)=O)=C(O)C1 | 2% | 11µM* | -63% | -11
CCCCn1c(NC(=O)c2ccccc2Cl)c(C#N)c2nc3ccccc3nc21 | -19% | 10µM* | -62% | -26
CCn1c(=O)c2c(nc(C=Cc3ccc(OC)c(OC)c3)n2C)n(CC)c1=O | . | . | . | -2
Fc1cccc(Nc2cc(-n3cccn3)ncn2)c1 | 1% | 13µM* | 10%[10 µM] | 0
O=C(COC(=O)CCSc1ccc(Cl)cc1)NCCc1ccccc1 | 0% | ? | 10%[10 µM] | 1
O=C(NCCc1ccc(F)cc1)c1ccc2c(c1)ncn2C1CCCCC1 | . | . | . | -1
CCC[C@H]1[C@@H](NC(=O)C2CCCCC2)CC[C@@]23CCCN2C(=O)CCC[C@@H]13 | . | . | . | -2
O=C(Nc1ccc2nc(-c3ccco3)c(-c3ccco3)nc2c1)N1CCCCCC1 | -2% | ? | -19%[10 µM] | -51*
CCc1cccc(NC(=O)C2CCC(CNS(=O)(=O)c3csc(C(N)=O)c3)CC2)c1 (stereo unspecified) | . | . | . | -3
O=C(c1cc(Cl)cc(Cl)c1)N1CC[C@H]2[C@H](CCCN2Cc2cc(F)cc(F)c2)C1 | . | . | . | 0
O=C(/C=C/c1ccccc1)NC(NC(=S)Nc1cc(Cl)ccc1Cl)C(Cl)(Cl)Cl (stereo unspecified) | 1% | 2.8µM* | -31% | 1
CCOC(=O)c1sc2nc(NC(=O)C(C)(C)C)sc2c1C | 2% | 35µM* | -78% | 1
O=C(Nc1cc(S(=O)(=O)N2CCCCC2)ccc1Cl)c1ccccc1NS(=O)(=O)c1ccc(F)cc1 | -7% | 3.2µM* | -67%[10 µM] | 0
O=S(=O)(Nc1ccc2c(c1)OCCO2)c1ccc2oc3ccccc3c2c1 | 0% | 11µM* | -1%[0.074 µM] | -5
Cc1cc(-n2c(C)cc(C(=O)CSc3ncnc4ccccc34)c2C)no1 | 0% | 1.8µM* | -43% | -5
CCn1c(N)nc2c1c(=O)n(C)c(=O)n2C | 1% | -20% | -6% | 2
Cc1cc(C)n(-c2nc(Nc3ccccc3C(F)(F)F)nc(-n3nc(C)cc3C)n2)n1 | 1% | 10µM* | 11%[1.9 µM] | 0
CC(C)=CCn1cnc2c1C(NOCc1ccccc1)=NCN2 | . | . | -36% | .
COc1ccc2c(c1)c1ccccc1n2C | 0% | 13µM* | 0%[10 µM] | 5
COC(=O)c1cc(Cl)ccc1NS(=O)(=O)C(F)(F)F | . | . | . | 0
CO[C@@H]1/C=C\O[C@]2(C)Oc3c(C)c(O)c4c(O)c(cc(O)c4c3C2=O)NC(=O)/C(C)=C\C=C/[C@H](C)[C@@H](O)[C@H](C)[C@H](O)[C@H](C)[C@H](OC(C)=O)[C@@H]1C | . | . | -4%[10 µM] | .
CCCNC(=O)c1c(N)n(-c2cc(OC)cc(OC)c2)c2nc3ccccc3nc12 | 0% | 18µM* | -21%[0.074 µM] | 0
